PubChem BioAssay AID493008 (The Scripps Research Institute Molecular Screening Center, 2010)
In all, about 340,000 compounds went through this assay and about 800 (0.24%) were called active.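 Rule for the calls: active = activation above the mean over all tested compounds plus 3 SD (cut at about 30% in these data); inactive = the rest.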 The sample as a whole holds a higher share of actives than the screen did.

biological target: Troponin I, cardiac muscle (Homo sapiens) + Troponin T, cardiac muscle (Homo sapiens) + Troponin C, slow skeletal and cardiac muscles (Homo sapiens) (UniProt P19429+P45379+P63316); assay: cardiac RTF calcium sensitivity activators, primary screen, biochemical, IANBD-TnC fluorescence, EC20 calcium (AID 493008); settings: IANBD-labeled TnC RTF fluorescence at EC20 calcium; at 7.2 µM; stronger effect = higher value;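 note: rise in fluorescence read as greater calcium sensitivity of cardiac thin filaments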

| Compound | activation |
| --- | --- |
| CN1CCc2cc3c(cc2[C@H]1[C@@H]1OC(=O)c2c1ccc1c2OCO1)OCO3 | 0.04% (inactive) |
| COc1ccccc1N=C1SCCCN1C | -2.56% (inactive) |
| O=C(N/N=C/c1c(O)n(Cc2ccccc2)c(=O)[nH]c1=O)c1ccccc1 | 0.31% (inactive) |
| CCCCC(=O)N/N=C/c1c(O)n(CC)c(=S)n(CC)c1=O | 93.2% (active) |
| Cn1c(O)c(C=NCCCC(=O)O)c(=O)n(C)c1=O | 2.93% (inactive) |
